# Sampled rows, rich in hits. Any-hit rate of the full collection: about 19%.
# TDP1 cell CPT: qHTS for Inhibitors of human tyrosyl-DNA phosphodiesterase 1 (TDP1): qHTS in cells in presence of CPT; chicken DT40 Tdp1-/-;hTDP1 cells + 20 nM CPT, ATP luminescence, 48 h; Potency, µM (doses to about 46.2 µM), usual class: inhibitors; hit rate 12% among 420,000; further: nearly all actives have a fitted effect of over 55% in size
#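 Chicken DT40 Tdp1-/- cells stably complemented with human TDP1 were seeded at 400 cells/well in medium containing 20 nM camptothecin, exposed to pin-transferred compounds, and grown at 37 °C for at least 48 hr. Viability was read as ATP luminescence.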
# TGFb SMAD3 inh: qHTS for Inhibitors of TGF-b; HepG2 CAGA-GFP TGF-b/SMAD3 reporter, GFP fluorescence, 18 h; TGF-beta stimulated, 500 pg/mL final; Potency, µM (top dose mostly 46.1 µM), hits mostly inhibitors; hit rate 1.2% among 410,000; AID 588855, 2011; further: nearly all actives have a fitted effect of over 65% in size
#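 First, reporter cells (HEPG2 CAGA-GFP) rested 2 h at 37 degrees C. Next, compounds were pinned in and TGF-beta added to 500 pg/mL final. After 18 h, GFP was imaged per cell and summed per well.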
# IL-1B inflam inh: qHTS for Inhibitors of Inflammasome Signaling: IL-1-beta AlphaLISA Primary Screen. activity change, % at 57.5 µM. hit rate 4.7% among 360,000. THP-1 LPS/ATP IL-1B secretion, AlphaLISA, 16 h; hits give low values. AID 743279, 2014; in the data active means activity change below about -50%; inconclusive means mostly about -30% to -49%
#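 THP-1 cells pretreated 1 hr with compounds (up to 57.5 uM final), then stimulated with LPS (250 ng/mL final) plus ATP (1.25 mM final); secreted IL-1B measured by AlphaLISA after 16 hr, decreased signal indicating inhibition.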
# HepG2 viability: qHTS for Inhibitors of TGF-b: Cytotox Counterscreen; HepG2 CAGA-GFP viability, ATP luminescence, 18 h; Potency, µM (highest dose often 46.1 µM), most hits filed as cytotoxic; hit rate 0.76% among 410,000; AID 588856, 2011
#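 HepG2 CAGA-GFP cells (1000/well, DMEM with 1% FBS) received compound, then TGF-beta at 500 pg/mL final, and were incubated 18 hours at 37 degrees C. Viability was read by CellTiter-Glo luminescence. Media-only wells were set as complete cell-killing and DMSO as no toxicity.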
# DT40 TDP1 no CPT: qHTS for Inhibitors of human tyrosyl-DNA phosphodiesterase 1 (TDP1): qHTS in cells in absence of CPT. hit rate 15% among 420,000. Potency, µM (highest dose often 46.2 µM), hits mostly inhibitors. DT40 Tdp1-/- hTDP1 cells, no CPT, ATP luminescence, 48 h; further: nearly all actives have a fitted effect of over 55% in size
#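 Cells were dispensed at 400 per well, compounds added by pin tool, plates incubated ≥48 hr at 37 °C, then CellTiter-Glo added for 30 min at room temperature before luminescence reading. Line: DT40 Tdp1-/- complemented with hTDP1; camptothecin omitted.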
# ASM inhibitor: Inhibitors of Secretory Acid Sphingomyelinase (S-ASM): qHTS. Sphingomyelin phosphodiesterase (Homo sapiens), P17405. placental ASM, HMU-PC fluorogenic substrate, 60 min. Potency, µM (series often up to 57.5 µM), most hits filed as inhibitors. hit rate 0.006% among 340,000. AID 504937, 2011
# Target sequence (P17405 47-631 limits assumed): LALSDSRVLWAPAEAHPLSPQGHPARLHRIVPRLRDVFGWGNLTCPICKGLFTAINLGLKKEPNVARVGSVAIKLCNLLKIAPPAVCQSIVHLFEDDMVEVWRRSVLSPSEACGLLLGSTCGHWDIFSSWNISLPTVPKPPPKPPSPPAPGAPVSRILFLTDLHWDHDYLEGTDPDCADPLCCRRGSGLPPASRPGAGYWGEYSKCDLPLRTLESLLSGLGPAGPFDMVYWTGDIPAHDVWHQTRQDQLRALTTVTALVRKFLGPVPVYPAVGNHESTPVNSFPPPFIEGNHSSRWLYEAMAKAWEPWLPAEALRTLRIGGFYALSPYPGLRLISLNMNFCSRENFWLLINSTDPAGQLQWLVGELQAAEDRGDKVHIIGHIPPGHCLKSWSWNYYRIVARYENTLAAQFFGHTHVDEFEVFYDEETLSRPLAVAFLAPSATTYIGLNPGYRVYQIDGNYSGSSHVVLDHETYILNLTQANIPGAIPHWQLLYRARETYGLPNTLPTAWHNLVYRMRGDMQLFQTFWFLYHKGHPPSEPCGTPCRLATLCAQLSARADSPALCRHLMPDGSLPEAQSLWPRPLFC
#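 Fluorogenic HMU-PC substrate (9 uM final) is turned over by placental ASM in 60 min at 37 C after a 10 min compound preincubation. Reaction ended by alkaline stop (pH 10), with fluorescence read at 386/447 nm.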
# Numbers stand for hits; - = inactive; ? = inconclusive; . = no result shown. Unless noted, the call rests on the fitted dose curve; in most records, active means well fitted curve in the direction sought with a large enough effect; inconclusive means small, poorly fitted or top-dose-only effect, or another doubt; inactive means no such curve, though single readings can be large; an effect the other way counts as inactive or inconclusive.
SMILES,TDP1 cell CPT,TGFb SMAD3 inh,IL-1B inflam inh,HepG2 viability,DT40 TDP1 no CPT,ASM inhibitor
O=[N+]([O-])c1nn(-c2ccc(Cl)cc2)n(O)c1=NCc1cccnc1,8.2µM,-,-,-,10.3µM,-
O=C(CN1C(=O)NC2(CCCCC2)C1=O)Nc1ccc(Cl)c(S(=O)(=O)N2CCOCC2)c1,-,-,-,-,?,-
COc1cc(OC)c(NC(=O)c2cnn(-c3cccc(Cl)c3C)c2C2CCN(C(=O)OC(C)(C)C)CC2)cc1Cl,-,?,.,-,-,.
COc1ccc(C(CCN2CCCC2)c2c(O)cc(OC)cc2OC)cc1 (stereo not given),18µM,-,-,-,?,-
Cn1c2ccccc2c2cc(/C=N/NC(=O)c3ccc(N)cc3)ccc21,?,-,?,-,18µM,-
Nc1nc2c(ncn2[C@@H]2O[C@H](CO)[C@@H](O)[C@H]2O)c(=O)[nH]1,-,.,.,.,-,.
COc1ccccc1Nc1cc(C(=O)NCCCN2CCOCC2)c2ccccc2n1,-,-,-,-,?,-
O=C(Nc1ccc(S(=O)(=O)N2CCCC2)cc1)c1ccc(Cl)nc1,?,-,-,-,?,-
CCOc1cc(N2CCOCC2)c(OCC)cc1NC(C)C(=O)N1CCC(C)CC1 (stereo not given),?,?,-,-,25.9µM,-
Cc1nn(-c2nc(-c3ccc(F)cc3)cc(C(F)(F)F)n2)c(C)c1Cl,18.4µM,-,.,-,18.4µM,.
C=CCN(c1ccccc1OC)S(=O)(=O)c1cccc(C(=O)OCC(=O)c2c(N)n(C)c(=O)n(C)c2=O)c1,?,?,-,-,18.4µM,-
Cc1cc(C)c2c(c1)C(=O)/C(=C/c1ccc(C(=O)O)cc1)CC2,-,-,-,-,-,-
Cc1sc(NC(=O)/C=C/C(=O)O)c(C(N)=O)c1-c1ccc(C(C)(C)C)cc1,23µM,?,-91,-,?,-
O=c1cc(SCc2ccc(Cl)cc2Cl)nc[nH]1,-,-,-,-,-,-
CCOC(=O)c1ccc(NC(=O)c2noc3c2CCCC3)cc1,?,-,.,-,?,.
C[C@@H]1CC[C@H](Cc2ccc(-n3cccc3)cc2)N1C(=O)OC(C)(C)C,?,-,-,-,18.4µM,.
Cc1ccccc1OCC(=O)Nc1ccc2nc(SCCOc3ccccc3)sc2c1,-,-,.,-,-,.
OC[C@@H]1CN(Cc2ccc(-c3ccccc3)cc2)C[C@H](n2cnc3c(NC4CC4)ncnc32)O1,?,-,-,-,?,.
Cc1cc(C)c(S(=O)(=O)N2CCN(C(=O)c3cc4ccccc4oc3=O)CC2)c(C)c1,20.6µM,-,-,-,?,-
Cc1ccc(C#CC[N+](C)(C)CC#Cc2ccccc2)cc1,2.1µM,-,-77,-,1.8µM,-
COc1ccc2[nH]c(=O)c(CNc3cc(C)ccc3C)cc2c1,14.6µM,-,-,-,14.6µM,-
CCc1ccc(N(C(C)=O)c2nc(CCl)cs2)cc1,-,-,-,-,10µM,-
Cc1ccc(Cl)cc1N1CCN(S(=O)(=O)c2cccc(S(=O)(=O)N3CCCC3)c2)CC1,?,-,-,-,?,-
Cc1ccc(-n2c(=O)c3cccnc3n2CC(=O)Nc2cc(Cl)ccc2C)cc1,-,-,.,-,-,.
O=C(COc1ccc(Br)cc1)NNC(=O)c1ccc(-n2cncn2)c([N+](=O)[O-])c1,?,-,-,-,16µM,-
SMILES,TDP1 cell CPT,TGFb SMAD3 inh,IL-1B inflam inh,HepG2 viability,DT40 TDP1 no CPT,ASM inhibitor
Cc1ccc(NCC(=O)Nc2ccc(F)c(Cl)c2)cc1S(=O)(=O)N1CCOCC1,?,?,-,-,21µM,.
CC(C)(C)OC(=O)NC(Cc1ccccc1)C(=O)N1CCC(C(=O)NCC(=O)Nc2ccc(F)cc2)CC1 (stereo not given),-,-,-,-,-,-
COc1ccc(C(=O)N2CCC(C(=O)O)CC2)cc1,-,-,-,-,-,-
COc1ccc(CNc2nc3ccccc3n2CCN2CCCCC2)c(OC)c1,18µM,?,-100,-,23µM,-
NC(=O)[C@@H]1CC2(CC(c3cccc(NC(=O)COc4ccc(Cl)cc4)c3)=NO2)CN1C(=O)c1ccccc1 (stereo not given in full),?,?,-65,-,?,-
CCc1ccccc1NC(=O)CC(c1ccc(F)cc1)N1Cc2ccccc2C1=O (stereo not given),23µM,?,.,-,23µM,.
Cc1ccc(Nc2cc(Cl)nc(N)n2)c([N+](=O)[O-])c1,-,-,-,-,-,-
COc1ccc2c(c1)CCc1sc(NC(=O)c3ccc(Cl)cc3)nc1-2,18µM,?,.,-,21µM,.
CC(C)C[C@H]1CNC(=O)C(=O)N1CC1CCN(CCc2ccccc2)CC1,-,-,-,-,-,.
COc1ccc(-c2cccc(-c3nc4ccc(Cl)cn4c3NC3CCCCC3)c2)cc1,18µM,-,-,-,21µM,-
Cc1cc(C(=O)NCc2ccco2)sc1C,-,-,-,-,-,-
Clc1ccc2c(c1)C(C1=NCCN1)c1ccccc1CS2 (stereo not given),6.51µM,-,-,-,5.8µM,-
CCCCCn1c(NCc2ccc(OC)cc2)nc2ccccc21,16µM,13µM,.,-,23µM,.
O=C(Nc1cccc(S(=O)(=O)N2CCCCCC2)c1)c1ccc(Cl)nc1,18µM,-,?,-,15µM,-
COc1ccc(NC(=O)CN2C(=O)COc3ccc(S(=O)(=O)NC4CCCC4)cc32)cc1OC,-,-,.,-,-,.
O=C(NCc1cccc(Cl)c1)c1cnn2c1NC(c1ccco1)CC2C(F)(F)F (stereo not given),18.4µM,-,-53.0,-,16.4µM,-
COc1ccc(CCNC(=O)COc2ccc3c(C)cc(=O)oc3c2)cc1OC,?,-,-,-,13µM,-
CC(C)(C#N)Cc1cc(CC(C)(C)C#N)cc(C(C)(C)C)c1,-,-,-,-,-,-
O=c1cc(O)c2sc3nc4c(c(C(F)(F)F)c3c2[nH]1)CCCCC4,-,?,-,-,?,-
COc1ccc(C2c3cc4c(cc3OC(NNC(N)=O)C2C)OCO4)cc1 (stereo not given),?,-,-,-,?,-
O=C(c1cccn1-c1nnc(N2CCCC2)s1)N1CCN(c2ccc(Cl)cc2)CC1,21µM,?,.,-,23µM,.

# Screening results from PubChem BioAssay.
